Screens: PubChem, several laboratories
TIM10 inh – inhibits growth of TIM10 yeast strain; AID 463195; inhibition, % at 10 µM; S. cerevisiae TIM10 strain growth, BacTiter-Glo luminescence, 24 h; actives 1.4% (n = 330,000);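 active = inhibition of 40% or more at the single tested concentration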;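 note: wild-type TIM10 isogenic control strain grown at permissive 25 °C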
SKKanGAS inh – SKKanGAS growth inhibition | actives 1.3% (n = 300,000) | AID 1662 | S. pyogenes SKKanGAS, kanamycin growth, BacTiter-Glo, 6 h | inhibition, % at 7.5 µM;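 active = mean replicate score, as percent of positive control median, at least 50; inconclusive = mean below 50 but one replicate at or above 50; inactive = mean and every replicate below 50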;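 note: strain carries kanamycin resistance gene driven by streptokinase promoter and grows in 40 µg/ml kanamycin; loss of luminescence reflects streptokinase promoter inhibition or plain growth inhibition; 0% = median of DMSO wells and 100% = positive control at its reference dose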
tim10-1 inh – tim10-1 yeast growth inhibition | AID 463190 | actives 2.2% (n = 330,000) | S. cerevisiae tim10-1 ts strain growth, BacTiter-Glo, 24 h | inhibition, % at 20 µM;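 active = inhibition of at least 40%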;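 note: mutant grown at 25 °C; 0% = DMSO wells with yeast and 100% = wells holding no yeast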
NLRP3 yeast inh – inhibitors of NALP3 inflammasome in yeast; Yeast reconstituted NLRP3/ASC/caspase-1, beta-gal luminescence, 24 h; actives 0.39% (n = 330,000); inhibition, % at 10 µM;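 active = inhibition of 50% or more; inactive = inhibition below 50%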;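 note: plate controls were induced DMSO wells for no effect and uninduced yeast grown without galactose for full effect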
NALP1 inh – inhibitors of NALP1 inflammasome in yeast; AID 2071; S. cerevisiae NALP1/ASC/caspase-1 growth, X-gal OD620, 72 h; inhibition, % at 10 µM; actives 0.61% (n = 280,000); in the data active = inhibition mostly above about 24%, no sharp cut-off; inactive = mostly below about 32%
tim23-1 inh – inhibits growth of tim23-1 mutant yeast; inhibition, % at 20 µM; actives 1.3% (n = 330,000); S. cerevisiae tim23-1 growth, BacTiter-Glo luminescence, 24 h; AID 463212;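 active = growth inhibition of the mutant yeast at or above 50%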;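 note: temperature-sensitive mutant grown at 25 °C; plate controls were DMSO-treated mutant yeast for no effect and medium wells lacking yeast for full effect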
tim10-1 confirm – confirmation of tim10-1 mutant yeast growth inhibitors. inhibition, % at 20 µM. AID 463213. shares compounds with tim10-1 inh. actives 56% (n = 7,400). S. cerevisiae tim10-1 ts strain growth, BacTiter-Glo, 24 h;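 active = inhibition of yeast growth at or above a set limit in either of two repeat tests at 20 µM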;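 note: tim10-1 mutant grown at permissive 25 °C to find synthetic lethal compounds; 0% = DMSO yeast wells and 100% = medium wells without yeast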
Starred values were filed as active, the others as inactive; ? = inconclusive; nt = no result given. In the library only some 4.9% were active in any assay of this set; here they are far more common.

SMILES	TIM10 inh	SKKanGAS inh	tim10-1 inh	NLRP3 yeast inh	NALP1 inh	tim23-1 inh	tim10-1 confirm
COc1ccccc1OCCNC(=O)c1ccc2c(c1)CCC2	5	3	-6	26	16	26	nt
CCOC(=O)/C=C/C(=O)OCC(=O)Nc1ccc(C)cc1	29	1	41*	-13	-15	34	37*
COc1ccccc1CNC(=O)CCC(=O)N1CC(C)Sc2ccccc21 (stereo not given)	15	-2	10	-1	9	20	nt
O=C(/C=C/c1ccccc1)OCN1C(=O)c2ccccc2C1=O	26	-1	22	-12	2	19	nt
O=C(NCc1ccco1)c1cc2nc(-c3cccs3)cc(C(F)(F)F)n2n1	14	4	43*	5	-8	8	28
Cn1nc(-c2ccc(Cl)cc2)c2cc(C(=O)N3CCN(C(=O)c4ccco4)CC3)sc21	24	20	41*	8	2	33	5
CN1CCN(c2nc(-c3ccccc3)c3cc(Cl)ccc3n2)CC1	37	3	42*	13	-1	26	18
CCOc1ccc(CCNC(=O)CS(=O)Cc2nc(-c3ccccc3C)oc2C)cc1OCC (stereo not given)	19	-1	10	12	22	14	nt
COc1cc2c(C#N)c(N3CCN(C)CC3)nc(N)c2c(N)n1	-16	6	25	10	13	-4	nt
CC(C)(C)Cc1nnc(NC(=O)CSc2ccccc2)s1	-1	-2	7	0	-5	7	nt
NNc1nc2c(F)cc(F)cc2s1	26	5	41*	10	20	45	18
O=C(Oc1ccccc1O)c1cccc2ccccc12	21	1	47*	39	-10	43	34*
Cc1cc(OCc2cc(C(=O)N3CCCCCC3)no2)cc(C)c1Cl	-7	7	24	13	8	24	nt
O=c1[nH]c(CN2CCN(S(=O)(=O)c3ccc(Cl)cc3)CC2)nc2cc(Cl)ccc12	23	15	48*	31	24	38	31*
COc1ccccc1C1Nc2cccc3cccc(c23)N1	9	2	21	12	11	26	nt
Cn1cccc1C(=O)NC(=O)COC(=O)CCNS(=O)(=O)c1cccc(C(F)(F)F)c1	12	nt	1	9	nt	0	nt
COCCn1c(N)c(C(=O)OCc2ccccc2)c2nc3ccccc3nc21	30	3	43*	15	7	41	27
CC[C@@H](C)[C@H](NC(=O)OCc1ccccc1)c1nnc([C@@H](NC(=O)OCc2ccccc2)[C@@H](C)CC)o1	2	-1	13	20	nt	18	nt
COc1ccc(CCNc2oc(COc3ccccc3)nc2C#N)cc1	5	4	47*	18	3	19	43*
COc1ccc(NC(=S)NC(NC(=O)c2cccc(Cl)c2)C(Cl)(Cl)Cl)c([N+](=O)[O-])c1 (stereo not given)	20	42	24	33	17	18	nt
COc1ccc(NC(=O)CC2SC(=O)NC2=O)cc1 (stereo not given)	10	3	41*	8	4	36	34*
CN(C(=S)NC(=O)c1ccc(Cl)cc1)C1CCCCC1	31	40	42*	38	2	24	10
Cc1cccc(C)c1NC(=S)N(Cc1ccccc1)Cc1cccs1	24	2	42*	8	-1	34	39*
COc1ccc(CC(=O)OCC(=O)NC(=O)NC23CC4CC(CC(C4)C2)C3)cc1	30	6	40*	16	10	36	12
O=C(/C=C1\C(=O)Nc2ccccc21)/C=C1\C(=O)Nc2ccccc21	nt	nt	nt	nt	1	nt	nt
SMILES	TIM10 inh	SKKanGAS inh	tim10-1 inh	NLRP3 yeast inh	NALP1 inh	tim23-1 inh	tim10-1 confirm
COC(=O)C1(Cc2cc(-c3ccccc3)no2)CCN(C(=O)OC(C)(C)C)CC1	21	0	43*	5	16	29	34*
Cc1nnnn1/C(=C\c1ccccc1)C(=O)OCC(=O)N(C)C1CCS(=O)(=O)C1 (stereo not given)	0	-12	18	16	-2	11	nt
COc1ccc(S(=O)(=O)Nc2cccc3c2O[C@H](CN(C)C(=O)Nc2c(C)noc2C)[C@@H](C)CN([C@H](C)CO)C3=O)cc1	4	nt	-2	3	nt	-16	nt
O=C(Nc1ccc(F)cc1)c1cc(-c2ccccn2)nc2c(Cl)cccc12	-13	-3	-13	11	24	-8	nt
CCOc1ccc(-c2nc(CSCC(=O)NC3CCCc4ccccc43)c(C)o2)cc1 (stereo not given)	35	28	40*	8	18	36	25
O=C(NC(=S)Nc1cc(S(=O)(=O)N2CCOCC2)ccc1N1CCOCC1)C1CCCC1	17	-1	11	-1	17	18	nt
COc1ccc(/C=N/N(Cc2ccccc2)c2ccccc2)cc1O	39	7	51*	-28	14	30	-21
Cc1ccc2nc(N(CCCN(C)C)C(=O)CS(=O)(=O)c3ccccc3)sc2c1	8	-6	-8	9	nt	9	nt
CCOc1ccccc1-c1cc(C(=O)N/N=C/c2cccnc2)c2ccccc2n1	28	7	16	-3	nt	12	nt
O=C(CCN1C(=O)S/C(=C\c2ccccc2)C1=O)N1CCOCC1	25	-5	52*	-9	nt	2	31
CCCc1nc([N+](=O)[O-])c(S(=O)(=O)c2ccccc2)n1CC(C)C	21	3	50*	-9	11	32	26
C/C(=N\NC(=O)c1cc(-c2cccc(OC(C)C)c2)nc2ccccc12)c1cccnc1	4	25	6	15	-12	24	nt
N#CC1=C(SCC(=O)c2ccccc2)NC2=C(C(=O)CCC2)C1c1ccco1 (stereo not given)	21	14	49*	14	0	-26	17
O=C(O)C1CCCN(C(=O)c2cccc3ccccc23)C1 (stereo not given)	-7	-2	-6	6	10	13	nt
CC1CCCC(C)N1C(=O)CSc1nnc(COc2ccc(F)cc2)o1 (stereo not given)	1	-1	11	22	-12	22	nt
Cc1nc([N+](=O)[O-])c(Sc2nc3ccccc3[nH]2)n1Cc1ccccc1	4	6	44*	3	12	23	22
CN1CCC(NC(=O)NC2CCCCC2)CC1	4	-4	5	-10	25	0	nt
Cc1nc2c(-c3ccc(F)cc3)c(C)nn2c(N2CCOCC2)c1C	31	-6	45*	5	-6	34	26
COCCNC(=O)c1c(N)n(CCC2=CCCCC2)c2nc3ccccc3nc12	24	7	43*	-8	0	5	13
COc1cc(OC)cc(C(=O)NCCOC23CC4CC(CC(C4)C2)C3)c1	4	-4	45*	-2	6	24	30
C=CCc1cccc(CNc2nc3ccccc3n2C(C)C)c1O	37	5	43*	16	-42	27	34*
